Data published in PubChem BioAssay AID588335 (The Scripps Research Institute Molecular Screening Center, 2011).
The campaign covered roughly 360,000 compounds. About 4,500 (1.2%) were called active. No stated cut-off is given here; in the data, active means inhibition above about 30%; inactive means the rest. The list comes from a sample in which actives are over-represented; it also holds similar structures and randomly drawn compounds.

Assay: GDH-TPI coupling enzyme inhibitors, primary screen, artefact control for M. tuberculosis FBA inhibitor project, biochemical, absorbance, full deck (AID 588335);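 further: 0% = DMSO wells and 100% = wells lacking the enzyme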
Conditions: GDH-TPI coupled enzyme counterscreen, NADH absorbance; at 4.8 µM; active compounds read high

Row | Compound | inhibition
1 | CCOC(=O)c1ccc(N/C(=N/S(=O)(=O)c2ccccc2)c2ccccc2)cc1 | 10.9% (inactive)
2 | COc1ccc(/C=N\NC(=O)c2sc(N)nc2C)cc1OC | 40.4% (active)
3 | Cc1ccc(-n2nc3c(c2NC(=O)CCC2CCCCC2)CS(=O)C3)cc1 (stereo unspecified) | -6.57% (inactive)
4 | CC(OC(=O)Cc1ccc(F)cc1)C(=O)N1CCc2ccccc21 (stereo unspecified) | 3.45% (inactive)
5 | O=C(CN1CCOCC1)N1CCCc2c1c(=O)oc1ccc(OCc3ccccc3)cc21 | 31.5% (active)
6 | O=C(NNC1=NCCC1)c1cccc(S(=O)(=O)N2CCCCC2)c1 | 5.45% (inactive)
7 | CCCCc1ccc(S(N)(=O)=O)cc1 | 1.6% (inactive)
8 | CCc1ccc(C(=O)C(C)OC(=O)CN2C(=O)NC3(CCCC3)C2=O)cc1 (stereo unspecified) | 6.99% (inactive)
9 | Cc1ccc(C(=O)/C=C/Nc2ccc(S(=O)(=O)Nc3onc(C)c3C)cc2)cc1 | 21.6% (inactive)
10 | Nc1nnn(CC(=O)N/N=C/c2ccccc2)n1 | 10.1% (inactive)
11 | Cc1ccc(-n2ncc3c2CC(C)(C)CC3NC(=O)Cc2c(C)noc2C)cc1 (stereo unspecified) | 2.41% (inactive)
12 | O=C(CNCc1cccs1)Nc1cc(S(=O)(=O)N2CCCC2)ccc1Cl | 2.39% (inactive)
13 | CCc1nnc(NC(=O)/C=C/c2ccc(C)o2)s1 | 40.7% (active)
14 | CCN(CC)c1ccc(/C=N/Nc2nc(C)cc(=O)[nH]2)cc1 | 37.7% (active)
15 | CCCNC(=O)N1CCC(c2ccc3c(c2)OCO3)CC1 | -5.17% (inactive)
16 | CCOc1ccc(/C=N\NC(=O)c2c(C)nc3cc(C)ccn23)cc1 | 21.5% (inactive)
17 | CC(C)(C)NC(=O)COC(=O)c1cc(Br)ccc1Cl | -3.49% (inactive)
18 | Cc1ccc(/C=N/NC(=O)C(NC(=O)c2ccccc2)c2n[nH]c(=O)c3ccccc23)cc1 (stereo unspecified) | 1.58% (inactive)
19 | Cc1noc(COc2ccccc2OCc2onc(C)c2Cl)c1Cl | -5.03% (inactive)
20 | COCCN(CCOC)c1nc(N)c2c(N)nc3c(c2c1C#N)CC(=O)N3Cc1ccc(Cl)cc1 | 13.7% (inactive)
21 | COc1cc(NC(=O)CCNC(=O)Cn2ccc3ccccc3c2=O)cc(OC)c1OC | -1.5% (inactive)
22 | CCC(=O)Oc1cccc(C(=O)Nc2ccc(-c3nnc(-c4ccco4)o3)cc2)c1 | 35.6% (active)
23 | CSc1ccccc1NC(=O)CN(C)CC(=O)Nc1cccc(Br)c1 | -2.5% (inactive)
24 | Cn1c(=O)n(C)c2cc(CNc3ccc(N4CCOCC4)c(C(=O)O)c3)ccc21 | 8.39% (inactive)
25 | COc1ccc(NC(=O)NCCN2CCN(c3ccc(C)cc3)CC2)c(Cl)c1 | 32.2% (active)
26 | COc1ccc(C(=O)COC(=O)c2nn(C)c(=O)c3ccccc23)c(OC)c1 | -0.9% (inactive)
